Assay results from the supplement of paper PMC8728848.
Only a selection was taken, and the strongest signals are over-represented in it overall.

B1: HMGB1 (Rattus norvegicus), P63159 (protein)
chain: MGKGDPKKPRGKMSSYAFFVQTCREEHKKKHPDASVNFSEFSKKCSERWKTMSAKEKGKFEDMAKADKARYEREMKTYIPPKGETKKKFKDPNAPKRPPSAFFLFCSEYRPKIKGEHPGLSIGDVAKKLGEMWNNTAADDKQPYEKKAAKLKEKYEKDIAAYRAKGKPDAAKKGVVKAEKSKKKKEEEDDEEDEEDEEEEEEEEDEDEEEDDDDE
B2: IRP60A (Homo sapiens), Q9UGN4 (protein)
chain: MWLPWALLLLWVPGCFALSKCRTVAGPVGGSLSVQCPYEKEHRTLNKYWCRPPQIFLCDKIVETKGSAGKRNGRVSIRDSPANLSFTVTLENLTEEDAGTYWCGVDTPWLRDFHDPVVEVEVSVFPASTSMTPASITAAKTSTITTAFPPVSSTTLFAVGATHSASIQEETEEVVNSQLPLLLSLLALLLLLLVGASLLAWRMFQKWIKAGDHSELSQNPKQAATQSELHYANLELLMWPLQEKPAPPREVEVEYSTVASPREELHYASVVFDSNTNRIAAQRPREEEPDSDYSVIRKT

Legend:
Test in all cases: glycan array binding signal (z-score within array); higher = stronger binding
Details in all cases: glycan notation: IUPAC condensed, linker removed
[1] = target: Fuc(a1-2)[Gal(a1-3)]Gal(b1-4)Glc
Method in brief: (§1)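 Glycan array data were curated from 3228 arrays in the Consortium for Functional Glycomics database and kept only where the protein sequence was available. Glycan names were converted to IUPAC-condensed notation, and columns mapping to the same glycan were averaged. The binding signal is a within-array Z-score, averaged across arrays of the same protein sequence at different concentrations or buffers and across linkers. Negative Z-scores can be read as non-binding.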

[2] = target: Fuc(a1-2)[GalNAc(a1-3)]Gal(b1-4)[Fuc(a1-3)]GlcNAc
Method in brief: as §1

Fuc(a1-3)GlcNAc = target: Fuc(a1-3)GlcNAc
Method in brief: as §1

[3] = target: Gal(b1-3)GalNAc(b1-3)Gal(a1-4)Gal(b1-4)Glc
Method in brief: as §1

[4] = target: Gal(b1-3)[GlcNAc(b1-6)]GalNAc
Method in brief: as §1

[5] = target: Gal(b1-3)[Neu5Ac(a2-6)]GalNAc
Method in brief: as §1

[6] = target: Gal(b1-4)GalNAc(b1-3)[Fuc(a1-2)]Gal(b1-4)GlcNAc
Method in brief: as §1

[7] = target: GalNAc(b1-3)Gal(a1-4)Gal(b1-4)GlcNAc
Method in brief: as §1

[8] = target: GlcNAc(b1-6)Gal(b1-4)GlcNAc
Method in brief: as §1

[9] = target: Man(a1-2)Man(a1-2)Man(a1-3)Man
Method in brief: as §1

[10] = target: Neu5Ac(a2-3)Gal(b1-3)GalNAc(b1-3)Gal(a1-4)Gal(b1-4)Glc
Method in brief: as §1

[11] = target: Neu5Ac(a2-3)Gal(b1-3)[Fuc(a1-4)]GlcNAc
Method in brief: as §1

[12] = target: Neu5Ac(a2-3)Gal(b1-4)GlcNAc(b1-3)Gal(b1-4)GlcNAc(b1-3)Gal(b1-4)GlcNAc
Method in brief: as §1

[13] = target: Neu5Ac(a2-3)Gal(b1-4)GlcNAc(b1-3)Gal(b1-4)[Fuc(a1-3)]GlcNAc
Method in brief: as §1

[14] = target: Neu5Ac(a2-3)[Neu5Ac(a2-6)]GalNAc
Method in brief: as §1

[15] = target: Neu5Ac(a2-6)GalNAc(b1-4)GlcNAc
Method in brief: as §1

[16] = target: Neu5Gc(a2-3)Gal(b1-3)[Fuc(a1-4)]GlcNAc
Method in brief: as §1

[17] = target: Neu5Gc(a2-3)Gal(b1-4)GlcNAc
Method in brief: as §1

[18] = target: Fuc(a1-2)[Gal(a1-3)]Gal(b1-4)GlcNAc
Method in brief: as §1

Gal(a1-4)Gal(b1-4)GlcNAc = target: Gal(a1-4)Gal(b1-4)GlcNAc
Method in brief: as §1

[19] = target: Gal(b1-3)GalNAc(b1-4)Gal(b1-4)Glc
Method in brief: as §1

[20] = target: Gal(b1-4)GlcNAc(b1-3)Gal(b1-4)GlcNAc
Method in brief: as §1

Gal3S(b1-4)GlcNAc = target: Gal3S(b1-4)GlcNAc
Method in brief: as §1

GalNAc(a1-3)Gal = target: GalNAc(a1-3)Gal
Method in brief: as §1

GalNAc(b1-3)GalNAc = target: GalNAc(b1-3)GalNAc
Method in brief: as §1

GlcNAc(b1-3)Gal = target: GlcNAc(b1-3)Gal
Method in brief: as §1

Kdn(a2-3)Gal(b1-4)GlcNAc = target: Kdn(a2-3)Gal(b1-4)GlcNAc
Method in brief: as §1

[21] = target: Man(a1-2)Man(a1-3)[Man(a1-2)Man(a1-6)]Man(a1-6)[Man(a1-3)[Man(a1-6)]Man(a1-6)]Man(b1-4)GlcNAc(b1-4)GlcNAc
Method in brief: as §1

[22] = target: Man(a1-2)Man(a1-6)[Man(a1-3)]Man(a1-6)[Man(a1-2)Man(a1-2)Man(a1-3)]Man(b1-4)GlcNAc(b1-4)GlcNAc
Method in brief: as §1

Man(a1-3)[Man(a1-6)]Man = target: Man(a1-3)[Man(a1-6)]Man
Method in brief: as §1

[23] = target: Neu5Ac(a2-3)Gal(b1-3)[Neu5Ac(a2-3)Gal(b1-4)]GlcNAc
Method in brief: as §1

Neu5Ac(a2-8)Neu5Ac = target: Neu5Ac(a2-8)Neu5Ac
Method in brief: as §1

[24] = target: Neu5Ac(a2-8)Neu5Ac(a2-3)[GalNAc(b1-4)]Gal(b1-4)Glc
Method in brief: as §1

[25] = target: Neu5Gc(a2-3)Gal(b1-3)GlcNAc
Method in brief: as §1

Binder | glycan array binding signal (z-score) [1] | glycan array binding signal (z-score) [2] | glycan array binding signal (z-score) (Fuc(a1-3)GlcNAc) | glycan array binding signal (z-score) [3] | glycan array binding signal (z-score) [4] | glycan array binding signal (z-score) [5] | glycan array binding signal (z-score) [6] | glycan array binding signal (z-score) [7] | glycan array binding signal (z-score) [8] | glycan array binding signal (z-score) [9] | glycan array binding signal (z-score) [10] | glycan array binding signal (z-score) [11] | glycan array binding signal (z-score) [12] | glycan array binding signal (z-score) [13] | glycan array binding signal (z-score) [14] | glycan array binding signal (z-score) [15] | glycan array binding signal (z-score) [16] | glycan array binding signal (z-score) [17] | glycan array binding signal (z-score) [18] | glycan array binding signal (z-score) (Gal(a1-4)Gal(b1-4)GlcNAc) | glycan array binding signal (z-score) [19] | glycan array binding signal (z-score) [20] | glycan array binding signal (z-score) (Gal3S(b1-4)GlcNAc) | glycan array binding signal (z-score) (GalNAc(a1-3)Gal) | glycan array binding signal (z-score) (GalNAc(b1-3)GalNAc) | glycan array binding signal (z-score) (GlcNAc(b1-3)Gal) | glycan array binding signal (z-score) (Kdn(a2-3)Gal(b1-4)GlcNAc) | glycan array binding signal (z-score) [21] | glycan array binding signal (z-score) [22] | glycan array binding signal (z-score) (Man(a1-3)[Man(a1-6)]Man) | glycan array binding signal (z-score) [23] | glycan array binding signal (z-score) (Neu5Ac(a2-8)Neu5Ac) | glycan array binding signal (z-score) [24] | glycan array binding signal (z-score) [25]
B1 | 0.151 | -0.019 | 9.99 | -0.447 | -0.335 | -0.379 | -0.322 | 2.44 | 2.57 | -0.58 | -0.21 | -0.164 | -0.169 | 2.06 | -0.263 | 2.1 | 2.69 | 0.031 | – | – | – | – | – | – | – | – | – | – | – | – | – | – | – | –
B2 | – | – | – | – | – | -0.296 | – | – | – | – | – | – | – | – | – | – | – | – | -0.266 | -0.116 | -0.487 | -0.308 | 0.268 | 6.44 | 0.467 | -0.069 | -0.156 | -0.396 | -0.395 | 8.07 | -0.378 | 5.86 | -0.404 | -0.502
